Records with an inconclusive call do not appear. The source made the active and inactive calls. The calls were made as follows, unless noted: active = hit-call score of the fitted dose curve at least 0.9, where 1 is the maximum; inactive = score below 0.9.
Columns and labels:
[1] = CCTE_Mundy_HCI_Cortical_Synap_Neur_Matur_NeuriteLength: CCTE's Synaptogenesis and Neurite Maturation Assay in rat cortical cells for Neurite Length, Mundy Lab (AID 2284214)
Outline: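 Rat primary cortical cultures, AraC added DIV 5, dosed DIV 7 through DIV 12 […]. Fixed, MAP2/synaptophysin immunostained with Hoechst; neurite length by high-content imaging, fitted in positive direction versus DMSO.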

[2] = CCTE_Mundy_HCI_Cortical_Synap_Neur_Matur_NeuriteSpotCountPerNeuron: CCTE's Synaptogenesis and Neurite Maturation Assay in rat cortical cells for Neurite Spot Count per Neuron Count, Mundy Lab (AID 2284215)
Outline: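 Developing rat cortical neurons, with glia suppressed by AraC, are exposed to chemicals from DIV 7 to DIV 12. Automated fluorescence imaging of MAP2-labelled neurites and synaptophysin puncta yields a count per neuron, normalised against DMSO wells.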

[3] = CCTE_Mundy_HCI_Cortical_Synap_Neur_Matur_SynapseCount: CCTE's Synaptogenesis and Neurite Maturation Assay in rat cortical cells for Synapse Count, Mundy Lab (AID 2284218)
Outline: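 Rat primary cortical cultures, AraC at DIV 5, chemical dosing DIV 7 to DIV 12 (288.33 h). Fixed cells stained for MAP2, synaptophysin and Hoechst; synapses per neuron counted by high-content imaging, loss of signal versus DMSO.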

[4] = CCTE_Mundy_HCI_Cortical_Synap_Neur_Matur_NeuriteCount: CCTE's Synaptogenesis and Neurite Maturation Assay in rat cortical cells for Neurite Count, Mundy Lab (AID 2284222)
Outline: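 Rat primary cortical cells; AraC added at DIV 5, chemicals dosed with media change at DIV 7 through DIV 12. MAP2/synaptophysin/Hoechst immunostaining, high-content imaging of neurite number; fitted relative to DMSO.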

[5] = CCTE_Mundy_HCI_Cortical_Synap_Neur_Matur_CellBodySpotCount: CCTE's Synaptogenesis and Neurite Maturation Assay in rat cortical cells for Cell Body Spot Count, Mundy Lab (AID 2284223)
Outline: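 Chemicals were applied to AraC-treated rat primary cortical cells at DIV 7 and measured at DIV 12. Fixed cells were labelled for MAP2, synaptophysin and nuclei, and high-content imaging gave cell body synaptophysin spot counts per neuron relative to DMSO.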

[6] = CCTE_Mundy_HCI_hNP1_Pro_ResponderAvgInten: CCTE's Proliferation Assay in human neuroprogenitor cells, Mundy Lab (AID 2284224; active = hit-call score of the fitted dose curve at least 0.9, where 1 is the maximum;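 also: human neural progenitor cells hNP1 derived from WA09 embryonic stem cells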)
Outline: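 Proliferation read as average intensity of BrdU-positive cells, imaged at 26.25 h post-dosing: chemical exposure started after 40–44 h culture, BrdU during final 4 h, paraformaldehyde fixation. Positive-direction fit relative to DMSO.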

[7] = UKN2_HCS_IMR90_cell_viability: Viability Assessment in the University of Konstanz (UKN) Leist Lab Neural Crest Cell Migration Assay in human induced IMR90 Pluripotent Stem Cells (UKN2) (AID 2284233);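 also: viability of neural crest cells differentiated from IMR90 iPSC measured by calcein-AM fluorescence imaging; cells exposed to compound for 24 h after a 24 h migration phase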
Outline: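 Neural crest cells derived from IMR90 iPSC migrate into a stopper-free zone for 24 h in EGF/FGF medium, then are exposed to compound for 24 h. Viability assessed by calcein-AM and Hoechst staining with high-content imaging, fitted bidirectionally versus DMSO.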

[8] = CCTE_Mundy_HCI_Cortical_NOG_NeuronCount: CCTE's Neurite Outgrowth Assay in rat cortical cells for Neuron Count, Mundy Lab (AID 2284236; active = hit-call score of the fitted dose curve at least 0.9, where 1 is the maximum;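 also: neurons counted by imaging betaIII-tubulin and Hoechst stained cortical cells; cells exposed to compound for about 48 hours before fixation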)
Outline: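 Read-out: neuron number by high-content imaging of betaIII-tubulin (Alexa Fluor-488) and Hoechst-labelled rat primary cortical cells.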

[9] = CCTE_Mundy_HCI_Cortical_NOG_BPCount: CCTE's Neurite Outgrowth Assay in rat cortical cells for Branch Point Count, Mundy Lab (AID 2284237);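 also: branch points counted about two days after chemical exposure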
Outline: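 Measured 50.33 h after dosing, this morphology endpoint uses rat primary cortical cultures labelled for betaIII-tubulin. Branch points are quantified by high-content imaging, with DMSO as negative control and baseline.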

[10] = CCTE_Mundy_HCI_hNP1_Casp3_7: CCTE's Caspase-Glo 3/7 Assay in human neuroprogenitor cells for Apoptosis, Mundy Lab (AID 2284240)
Outline: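 Luminescent caspase-3/7 readout, 26.5 h post-dose, in human neural progenitor cells from WA09 embryonic stem cells. Cells grew 40–44 h at 37 °C, 5% CO2 before chemical addition. Activity analysed as signal increase over DMSO baseline.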

[11] = CCTE_Mundy_HCI_hNP1_CellTiter: CCTE's Cell Titer-Glo 2 Assay in human neuroprogenitor cells for Viability, Mundy Lab (AID 2284241; active = hit-call score of the fitted dose curve at least 0.9, where 1 is the maximum;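 also: a hit is a drop in ATP luminescence versus DMSO meaning reduced viability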)
Outline: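 Viability read as luminescent ATP content (CellTiter-Glo, 30 min room temperature) twenty-four hours after dosing, relative to DMSO. Cells: WA09-derived hNP1 neuroprogenitors on poly-L-ornithine/laminin, plated 40 to 44 hours before chemical.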

[12] = CCTE_Mundy_HCI_Cortical_Synap_Neur_Matur_NeuronCount: CCTE's Synaptogenesis and Neurite Maturation Assay in rat cortical cells for Neuron Count, Mundy Lab (AID 2284242; active = hit-call score of the fitted dose curve at least 0.9, where 1 is the maximum;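 also: hits reduce neuron count versus DMSO baseline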)
Outline: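 Rat primary cortical cells, AraC added at DIV 5, dosed with media change from DIV 7 to DIV 12. Fixed, Hoechst-stained and immunolabelled for MAP2 and synaptophysin; neuron number counted by high-content imaging, loss fitted versus DMSO.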

[13] = IUF_NPC2c_oligodendrocyte_migration_120hr: Leibniz Research Institute for Environmental Medicine (IUF) 120-hour Neural Progenitor Cell Migration Assay for Oligodendrocyte Migration (NPC2c) (AID 2284297);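 also: O4-positive oligodendrocyte migration distance divided by radial glia migration distance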
Outline: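 Using fetal brain neural progenitor spheres differentiating in N2 medium at 37C, compounds were present for 120 h. Oligodendrocyte migration distance, normalized to radial glia migration, was measured from imaged O4 staining.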

[14] = IUF_NPC2a_radial_glia_migration_120hr: Leibniz Research Institute for Environmental Medicine (IUF) 120-hour Neural Progenitor Cell Migration Assay for Radial Glia Migration (NPC2a) (AID 2284298)
Outline: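 Exposure of 0.3 mm primary hNPC spheres runs day 0 to 120 h with a half-volume medium change at day 3. Fixed cells get Hoechst staining; high-content analysis of nuclear positions yields radial glia migration distance per well, compared against DMSO controls.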

[15] = IUF_NPC2a_radial_glia_migration_72hr: Leibniz Research Institute for Environmental Medicine (IUF) 72-hour Neural Progenitor Cell Migration Assay for Radial Glia Migration (NPC2a) (AID 2284299)
Outline: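 Human fetal neural progenitor spheres (0.3 mm) plated on poly-D-lysine/laminin in N2 differentiation medium and exposed from day 0 at 7 concentrations; radial glia migration distance from sphere edge measured at 72 h on brightfield images, mean of four directions, vs DMSO.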

[16] = IUF_NPC2b_neuronal_migration_120hr: Leibniz Research Institute for Environmental Medicine (IUF) 120-hour Neural Progenitor Cell Migration Assay for Neuron Migration (NPC2b) (AID 2284300)
Outline: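 Fetal human NPC spheres migrate on PDL/laminin during 120 h compound treatment; neuronal migration distance, glia-normalized, scored versus DMSO control.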

[17] = IUF_NPC3_neuronal_differentiation_120hr: Leibniz Research Institute for Environmental Medicine (IUF) 120-hour Neuronal Differentiation Assay (NPC3) (AID 2284301)
Outline: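 Human fetal (GW 16-19) neural progenitor spheres (0.3 mm) plated on poly-D-lysine/laminin in N2 differentiation medium, exposed 120 h at 37C with half-medium renewal day 3; 7 concentrations. TUBB3+ cells as % of Hoechst nuclei, CNN-identified; DMSO baseline.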

[18] = IUF_NPC4_neurite_area_120hr: Leibniz Research Institute for Environmental Medicine (IUF) 120-hour Neuronal Morphology Assay for Neurite Area (NPC4) (AID 2284305; active = hit-call score of the fitted dose curve at least 0.9, where 1 is the maximum)
Outline: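 Human fetal neural progenitor spheres (0.3 mm) plated on poly-D-lysine/laminin in N2 differentiation medium, exposed 120 h (7 concentrations, DMSO ≤0.1%, half-medium refresh day 3). Fixed, TUBB3 immunostained; mean neurite area per neuron by Omnisphero skeletonization.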

[19] = IUF_NPC2-5_cytotoxicity_72hr: Cytotoxicity Assessment at 72 hours in the Leibniz Research Institute for Environmental Medicine (IUF) Neural Progenitor Cell Migration and Differentiation Assay for Cytotoxicity (NPC2-5) (AID 2284306; active = hit-call score of the fitted dose curve at least 0.9, where 1 is the maximum;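 also: LDH release into supernatant measured by resorufin fluorescence marking membrane damage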)
Outline: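 Human fetal primary neural progenitor spheres (0.3 mm) plated on poly-D-lysine/laminin in N2 differentiation medium, exposed from day 0 at 37C. LDH-dependent resazurin-to-resorufin fluorescence in supernatant at 72 h; 7 concentrations, DMSO at most 0.1%.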

[20] = IUF_NPC2-5_cell_number_120hr: Cell Number Assessment at 120 hours in the Leibniz Research Institute for Environmental Medicine (IUF) Neural Progenitor Cell Migration and Differentiation Assay (NPC2-5) (AID 2284308);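 also: count of Hoechst-stained nuclei in migration zone around plated human neural progenitor spheres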
Outline: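 Seven-point serial dilutions plus solvent control were applied to plated 0.3 mm hNPC spheres at differentiation start, with medium half-replaced at day 3. Nuclei positive for Hoechst in the migration zone were enumerated at 120 h.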

[21] = IUF_NPC2-5_viability_120hr: Viability Assessment at 120 hours in the Leibniz Research Institute for Environmental Medicine (IUF) Neural Progenitor Cell Migration and Differentiation Assay (NPC2-5) (AID 2284312)
Outline: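 Human fetal neural progenitor spheres (0.3 mm) plated on poly-D-lysine/laminin in N2 differentiation medium, exposed 120 h with half-medium refresh at day 3. Viability by alamar blue resazurin fluorescence; 7 concentrations, DMSO max 0.1%.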

[22] = CCTE_Mundy_HCI_iCellGluta_NOG_NeuriteLength: CCTE's Neurite Outgrowth Assay in iCellGluta cells for Neurite Length, Mundy Lab (AID 2284318; active = hit-call score of the fitted dose curve at least 0.9, where 1 is the maximum)
Outline: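 Automated high-content imaging of betaIII-tubulin (Alexa Fluor-488) and Hoechst-stained cells gave neurite length, normalized to the DMSO baseline.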

[23] = IUF_NPC1_cytotoxicity_72hr: Cytotoxicity Assessment at 72 hours in the Leibniz Research Institute for Environmental Medicine (IUF) Neural Progenitor Cell Proliferation Assay (NPC1) (AID 2284332; active = hit-call score of the fitted dose curve at least 0.9, where 1 is the maximum;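 also: rising LDH signal means more cytotoxicity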)
Outline: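 Human fetal neural progenitor spheres (0.3 mm) in EGF/FGF proliferation medium, 37C, exposed 72 h without renewal. LDH release in supernatant read by resorufin fluorescence; gain of signal scored relative to dynamic range.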

[24] = CCTE_Mundy_HCI_iCellGluta_NOG_NeuriteCount: CCTE's Neurite Outgrowth Assay in iCellGluta cells for Neurite Count, Mundy Lab (AID 2284342; active = hit-call score of the fitted dose curve at least 0.9, where 1 is the maximum;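 also: chemical exposure about 48 hours starting 2 hours after plating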)

Measured: AC50

BrC1CC(Br)CC(Br)CC(Br)CC(Br)CC(Br)C1 (centres undefined)
inactive: [7] | [14] | [15] | [19] | [20] | [21] | [23]
active: [1] 4.04 µM | [2] 3.23 µM | [3] 3.61 µM | [4] 4.27 µM | [5] 3.8 µM | [6] 7.21 µM | [8] 9.27 µM | [9] 8.4 µM | [10] 4.22 µM | [11] 8.39 µM | [12] 3.43 µM | [13] 1.24 µM | [16] 3.11 µM | [17] 1.72 µM | [18] 1.06 µM | [22] 3.77 µM | [24] 4.69 µM

Reference: PubChem BioAssay (EPA / NIEHS)
